High-throughput results deposited in PubChem by National Center for Advancing Translational Sciences (NCATS).
Many of the other results were omitted from the sample, so hits are more common in it than they were.
TDP1 cell noCPT: qHTS for Inhibitors of human tyrosyl-DNA phosphodiesterase 1 (TDP1): qHTS in cells in absence of CPT. DT40 Tdp1-/- hTDP1 cells, no CPT, ATP luminescence, 48 h. Potency, µM (highest dose often 46.2 µM), for the others: top-dose activity change, negative = growth inhibition, actives largely listed as inhibitors. hit rate 15% among 420,000. AID 686978, 2013; note: potency is the fitted concentration of half-maximal effect; nearly all actives have a fitted effect of over 55% in size
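Growth of hTDP1-complemented DT40 Tdp1-knockout cells is measured by ATP luminescence after at least 48 hr compound exposure at 37 °C, with DMSO substituting for the 20 nM CPT used in the parallel screen.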
HT1080NT lethal: kills 2HG-producing HT-1080-NT fibrosarcoma cells | HT-1080-NT fibrosarcoma viability, CellTiter-Glo ATP luminescence, 48 h | hit rate 1.6% among 360,000 | Potency, µM (top dose mostly 46.1 µM), for inactives: at the highest dose activity, negative = less viability, hits mostly cytotoxic;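 note: NT is the 2HG producing partner of a matched IDH1 knockdown line; potency is the fitted concentration of half-maximal effect; 0% = DMSO-treated cells and -100% = media-only wells without cells; nearly all actives have a fitted effect of over 55% in size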
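HT-1080-NT; 750 cells/well; 5% FBS RPMI; 48 h compound, 37 degrees C; CellTiter-Glo luminescence; curve fitting and curve-class assignment.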
ALOX12 inh: inhibitors of human 12S-lipoxygenase ALOX12. purified 12hLO, xylenol orange hydroperoxide absorbance. hit rate 1.1% among 580,000. P18054. Potency, µM (doses to about 108 µM), inactives show top-dose activity change, negative = inhibition, actives largely listed as inhibitors. AID 1671190; note: potency is the fitted concentration of half-maximal effect
Target sequence (P18054 whole entry, looked up): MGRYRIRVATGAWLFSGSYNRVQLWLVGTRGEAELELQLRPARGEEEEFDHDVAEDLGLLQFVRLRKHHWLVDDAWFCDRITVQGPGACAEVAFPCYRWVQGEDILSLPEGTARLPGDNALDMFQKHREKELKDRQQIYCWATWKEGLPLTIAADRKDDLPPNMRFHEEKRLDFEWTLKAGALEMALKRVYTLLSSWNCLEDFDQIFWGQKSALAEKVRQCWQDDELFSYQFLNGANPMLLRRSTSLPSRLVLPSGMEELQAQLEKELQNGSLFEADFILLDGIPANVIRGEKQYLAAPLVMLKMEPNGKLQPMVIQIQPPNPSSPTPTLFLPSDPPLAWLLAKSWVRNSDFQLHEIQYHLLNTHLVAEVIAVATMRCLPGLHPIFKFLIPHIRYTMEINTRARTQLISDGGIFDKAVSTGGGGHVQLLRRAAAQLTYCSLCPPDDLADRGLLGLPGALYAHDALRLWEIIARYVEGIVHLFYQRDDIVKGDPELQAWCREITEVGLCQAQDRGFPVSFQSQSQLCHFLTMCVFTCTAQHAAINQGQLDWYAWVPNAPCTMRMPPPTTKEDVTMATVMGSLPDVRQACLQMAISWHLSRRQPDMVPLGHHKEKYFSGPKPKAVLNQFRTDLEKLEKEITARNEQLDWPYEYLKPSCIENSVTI
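Purified human 12hLO at 150 nM in 25 mM Hepes, 0.01% Triton X-100, pH 7.0, preincubated 15 min at room temperature with compound. Reaction started with 40 uM arachidonic acid, 30 min at room temperature. Hydroperoxide measured by Fe-xylenol orange, 573/405 nm absorbance ratio.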
IL1B secr inh: blocks inflammasome-driven IL-1 beta release. THP-1 LPS/ATP IL-1B secretion, AlphaLISA, 16 h; stronger effect = lower value. activity change, % at 57.5 µM. hit rate 4.7% among 360,000; in the data active = activity change below about -50%; inconclusive = mostly about -30% to -49%
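Secreted IL-1B measured by AlphaLISA bead assay after 16 h compound exposure of THP-1 cells; compounds (final up to 57.5 uM) added 1 h before LPS (250 ng/mL) and ATP (1.25 mM) stimulation; lower signal means less secretion.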
TDP1 cell CPT: growth inhibition of DT40 Tdp1-/-;hTDP1 cells with camptothecin (screen for TDP1 inhibitors); hit rate 12% among 420,000; Potency, µM (doses to about 46.2 µM), without a hit: at the top dose activity change, negative = growth inhibition, actives largely listed as inhibitors; chicken DT40 Tdp1-/-;hTDP1 cells + 20 nM CPT, ATP luminescence, 48 h; note: potency is the fitted concentration of half-maximal effect; nearly all actives have a fitted effect of over 55% in size
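Chicken DT40 Tdp1-/- cells stably complemented with human TDP1 were seeded at 400 cells/well in medium containing 20 nM camptothecin, exposed to pin-transferred compounds, and grown at 37 °C for at least 48 hr. Viability was read as ATP luminescence.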
HT1080 IDH1KD tx: HT-1080 IDH1 knockdown cell toxicity (counter line). HT-1080 IDH1 knockdown viability, ATP luminescence, 48 h. Potency, µM (top dose mostly 46.1 µM), for inactives: top-dose activity, negative = toxicity, actives largely listed as cytotoxic. hit rate 2% among 360,000. AID 686971;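 note: potency is the fitted concentration of half-maximal effect; 0% = DMSO wells and -100% = cell-free medium wells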
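% activity derives from luminescence (CellTiter-Glo), normalised to DMSO and no-cell wells. HT-1080-IDH1KD cells, 750/well, had 48 h compound exposure at 37 °C.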
Numbers without * were called inactive; [ ] = another dose, or the depositor's remark. Unless noted, calls come from the whole dose curve; as a rule, active = well fitted curve in the direction sought with a large enough effect; inconclusive = small, poorly fitted or top-dose-only effect, or another doubt; inactive = no such curve, though single readings can be large; an effect the other way counts as inactive or inconclusive. Unless noted, % is set by controls: 0 for no effect and ±100 for the full control effect.

Cc1ccccc1OCC(=O)NC(C)c1ccccc1 (stereo not drawn) was read as TDP1 cell noCPT inconclusive, HT1080NT lethal -1%, ALOX12 inh 18%, IL1B secr inh -2, TDP1 cell CPT inconclusive and HT1080 IDH1KD tx -4%.
For O=C(/C=C/c1ccc(O)c([N+](=O)[O-])c1)c1ccc2ccccc2c1 the results were TDP1 cell noCPT 23µM*, HT1080NT lethal -14%, ALOX12 inh -12%, IL1B secr inh -20, TDP1 cell CPT 18µM* and HT1080 IDH1KD tx inconclusive.
COc1cccc(CN2C(=O)CN(C3CCCCC3)C(=O)C2c2ccc(F)cc2)c1 (stereo not drawn) was read as TDP1 cell noCPT inconclusive, HT1080NT lethal -14%, ALOX12 inh -3%, IL1B secr inh -8, TDP1 cell CPT inconclusive and HT1080 IDH1KD tx -15%.
For Cc1c(C(=O)C(=O)N2c3ccc(F)cc3CCC2C)c2ccccc2n1C (stereo not drawn) the results were TDP1 cell noCPT 2.6µM*, HT1080NT lethal 3.3µM*, ALOX12 inh -7%, IL1B secr inh 27, TDP1 cell CPT 2.6µM* and HT1080 IDH1KD tx 2.3µM*.
For CCCc1cc(=O)[nH]c(SCc2noc(-c3ccc(F)cc3)n2)n1 the results were ALOX12 inh -1%.
For Cc1ccccc1CNC(=O)c1ccc2c(c1)N(Cc1ccccc1)CCS2 the results were TDP1 cell noCPT 21µM*, ALOX12 inh -16% and TDP1 cell CPT inconclusive.
Screening CCN(CC(=O)Nc1ccc(OC)cc1)C(=O)c1ccc2c(c1)NC(=O)CS2 returned TDP1 cell noCPT -33%, HT1080NT lethal 0%, ALOX12 inh 8.9µM*, IL1B secr inh 33, TDP1 cell CPT -12% and HT1080 IDH1KD tx -9%.
`COc1ccccc1NC(=O)/C=C/c1ccc2ccccc2n1` gave ALOX12 inh -4%.
`O=C(Cc1ccccc1)NNC(=O)c1ccc(NC(=O)c2ccccc2)cc1` gave TDP1 cell noCPT -29%, HT1080NT lethal -28%, ALOX12 inh -22%, IL1B secr inh 12, TDP1 cell CPT inconclusive and HT1080 IDH1KD tx inconclusive.
Screening Cc1sccc1/C=N/NC(=O)C1CC1 returned ALOX12 inh 0%.
CCOC(=O)N1CCN(c2nc3ccccc3nc2C(C#N)C(=O)NCCc2ccccc2)CC1 (stereo not drawn) was read as TDP1 cell noCPT 21µM*, HT1080NT lethal 15%, ALOX12 inh -12%, IL1B secr inh -2, TDP1 cell CPT 16µM* and HT1080 IDH1KD tx 14%.
Screening O=[N+]([O-])c1cc(Cl)ccc1N1CCCCC1 returned TDP1 cell noCPT -13%, HT1080NT lethal -6%, ALOX12 inh -12%, IL1B secr inh inconclusive, TDP1 cell CPT 1% and HT1080 IDH1KD tx -10%.
Screening CCn1nc(C)c2c(-c3ccccc3)cc(=O)n(C(C)C(=O)Nc3ccc(OC)c(OC)c3)c21 (stereo not drawn) returned TDP1 cell noCPT 16µM*, ALOX12 inh inconclusive and TDP1 cell CPT 10µM*.
For COc1ccc(C=NNc2ccc([N+](=O)[O-])cc2S(=O)(=O)Nc2ccccc2C(=O)O)cc1OC the results were TDP1 cell noCPT -2%, HT1080NT lethal 3%, ALOX12 inh inconclusive, IL1B secr inh 5, TDP1 cell CPT 7% and HT1080 IDH1KD tx 5%.
COc1ccc(OCCNC(=O)c2ccccc2OCC(=O)N2CCCCC2)cc1 was read as TDP1 cell noCPT 18µM*, HT1080NT lethal -20%, ALOX12 inh 4%, IL1B secr inh 2, TDP1 cell CPT 21µM* and HT1080 IDH1KD tx -8%.
CN(C)CC(O)c1ccc(C=Cc2ccc(Cl)cc2)cc1 (stereo not drawn) was read as TDP1 cell noCPT 7.3µM*, HT1080NT lethal -5%, ALOX12 inh inconclusive, IL1B secr inh -92*, TDP1 cell CPT 7.3µM* and HT1080 IDH1KD tx 5.8µM*.
CCC(Oc1ccccc1F)C(=O)NCc1csc(-c2ccccc2)n1 (stereo not drawn) was read as ALOX12 inh 30%.
O=C(C1CCN(S(=O)(=O)c2ccccc2)CC1)N1CCCC1c1ccc2c(c1)OCCCO2 (stereo not drawn) was read as ALOX12 inh -7%.
`Cc1cccc(-c2[nH]ncc2CNC(=O)c2cccc(N(C)C)c2)c1` gave ALOX12 inh 56%.
For CCN(CC)C(=O)c1cc2c(=O)n3cccc(C)c3nc2s1 the results were TDP1 cell noCPT -23%, HT1080NT lethal 3%, ALOX12 inh inconclusive, IL1B secr inh 17, TDP1 cell CPT -7% and HT1080 IDH1KD tx 5%.
Screening CCOc1ccc(C(=O)OCC(=O)N(Cc2ccccc2)Cc2ccccc2)cc1OC returned TDP1 cell noCPT inconclusive, HT1080NT lethal -12%, ALOX12 inh 13%, IL1B secr inh -4, TDP1 cell CPT 21µM* and HT1080 IDH1KD tx -9%.
Cc1ccc(/C=C2/CNC/C(=C/c3ccc(C)cc3)C2=O)cc1 was read as TDP1 cell noCPT 13µM*, HT1080NT lethal 15µM*, ALOX12 inh -20%, IL1B secr inh -106*, TDP1 cell CPT 7.3µM* and HT1080 IDH1KD tx 23µM*.
Screening COC(=O)c1ccc(Cn2c(=O)cc(C(F)(F)F)c3c(C)nn(C)c32)cc1 returned TDP1 cell noCPT 15µM*, ALOX12 inh -25% and TDP1 cell CPT inconclusive.
Screening CCc1nnc(NC(=O)c2ccc(S(=O)(=O)N(CCOC)CCOC)cc2)o1 returned TDP1 cell noCPT 2%, HT1080NT lethal 4%, ALOX12 inh 0%, IL1B secr inh 17, TDP1 cell CPT -4% and HT1080 IDH1KD tx 12%.
For S=c1[nH]nc(-c2ccco2)n1/N=C/C=C/c1ccco1 the results were TDP1 cell noCPT inconclusive, HT1080NT lethal 10%, ALOX12 inh inconclusive, IL1B secr inh 3, TDP1 cell CPT -17% and HT1080 IDH1KD tx 3%.
For CN(CCc1noc(C(=O)NCc2ccccc2)n1)C(=O)Nc1ccc(F)c(Cl)c1 the results were ALOX12 inh 9%.
Screening Cn1cccc1/C=C1\CCC/C(=C\c2cccn2C)C1=O returned TDP1 cell noCPT 29µM*, HT1080NT lethal -9%, ALOX12 inh inconclusive, IL1B secr inh inconclusive, TDP1 cell CPT inconclusive and HT1080 IDH1KD tx -19%.
